# Reference: the supplement of paper PMC10037445
# Where “and” joins values, the source holds several entries; their conditions need not be identical. Equal entries are not always repeated. The full ranking holds about 2,900 compounds; the median of “NF-kB SEAP reporter activity, fold change vs agonist alone” is about 0.99, and the highest 2% start at about 2.6. This is one part of a sample in which the highest values are shown more often than they occur.
# Legend:
# RAW-Dual [1] = experiment: NF-kB SEAP reporter activity, fold change vs agonist alone; higher = enhanced NF-kB activity
# How it was run: (§1)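 RAW-Dual macrophages (50,000 cells/well in DMEM, 384-well plates) received 50 nL of library stock by pin tool, then a PRR agonist 1 h later, and were kept at 37 °C, 5% CO2. After 20 hours, supernatant was read for IRF by QuantiLuc luminescence and for NF-κB by QuantiBlue absorbance at 620 nm. Reporter activity is fold change over agonist-alone wells. Cytotoxic wells had IncuCyte confluency below 70% of agonist controls in both mask sets.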
# RAW-Dual [2] = experiment: NF-kB SEAP reporter activity, fold change vs agonist alone; cytotoxicity flag (confluency mask): not cytotoxic; library stock concentration (final ~1000-fold dilution): 10 mM; higher = enhanced NF-kB activity
# How it was run: as §1
# RAW-Dual [3] = experiment: NF-kB SEAP reporter activity, fold change vs agonist alone; cytotoxicity flag (confluency mask): not cytotoxic; library stock concentration (final ~1000-fold dilution): 10 mM water; higher = enhanced NF-kB activity
# How it was run: as §1
# RAW-Dual [4] = experiment: NF-kB SEAP reporter activity, fold change vs agonist alone; cytotoxicity flag (confluency mask): cytotoxic (confluency <70% of control); library stock concentration (final ~1000-fold dilution): 10 mM; higher = enhanced NF-kB activity
# How it was run: as §1
# [5] = library stock concentration (final ~1000-fold dilution): 10 mM, cytotoxicity flag (confluency mask): not cytotoxic, agonist: Imiquimod (TLR7) […]
# [6] = library stock concentration (final ~1000-fold dilution): 10 mM, cytotoxicity flag (confluency mask): not cytotoxic, agonist: MPLA (TLR4) […]
# [7] = agonist: ODN 1826 (TLR9) 0.5 ug/mL
# [8] = agonist: Pam2CSK4 (TLR2/6) 0.1 ug/mL
# [9] = agonist: Pam3CSK4 (TLR2/1) 0.1 ug/mL
# [10] = library stock concentration (final ~1000-fold dilution): 10 mM, cytotoxicity flag (confluency mask): cytotoxic (confluency <70% of control), agonist: Imiquimod (TLR7) […]
# [11] = library stock concentration (final ~1000-fold dilution): 10 mM, cytotoxicity flag (confluency mask): cytotoxic (confluency <70% of control), agonist: MPLA (TLR4) […]
compound,measurement,setting,value
CC12NC(Cc3ccccc31)c1ccccc12.O=C(O)/C=C\C(=O)O (stereo not drawn),NF-kB SEAP reporter activity,RAW-Dual [1]; [5],1.16
same,NF-kB SEAP reporter activity,RAW-Dual [1]; [6],1.1
same,NF-kB SEAP reporter activity,RAW-Dual [2]; agonist: LPS (TLR4) 0.1 ug/mL,1.25
same,NF-kB SEAP reporter activity,RAW-Dual [2]; [7],0.851
same,NF-kB SEAP reporter activity,RAW-Dual [2]; [8],1.13
same,NF-kB SEAP reporter activity,RAW-Dual [2]; [9],1.15
COc1cc(C)[nH]c(=O)c1CNC(=O)c1c(C)n(C(C)C2CCN(CC(F)(F)F)CC2)c2ccccc12 (stereo not drawn),NF-kB SEAP reporter activity,RAW-Dual [1]; [5],0.35
same,NF-kB SEAP reporter activity,RAW-Dual [1]; [6],0.914
same,NF-kB SEAP reporter activity,RAW-Dual [2]; agonist: LPS (TLR4) 0.1 ug/mL,0.78
same,NF-kB SEAP reporter activity,RAW-Dual [2]; [7],0.953
same,NF-kB SEAP reporter activity,RAW-Dual [2]; [8],0.647
same,NF-kB SEAP reporter activity,RAW-Dual [2]; [9],0.74
CC(N)C(=O)NC(CO)C(=O)NC(C(=O)NC(C(=O)NC(C(=O)NC(CC(N)=O)C(=O)NC(Cc1ccc(O)cc1)C(=O)NC(C(N)=O)C(C)O)C(C)O)C(C)O)C(C)O (stereo not drawn),NF-kB SEAP reporter activity,"RAW-Dual [1]; library stock concentration (final ~1000-fold dilution): 10 mM water, cytotoxicity flag (confluency mask): not cytotoxic, agonist: Imiquimod (TLR7) […]",0.968
same,NF-kB SEAP reporter activity,"RAW-Dual [1]; library stock concentration (final ~1000-fold dilution): 10 mM water, cytotoxicity flag (confluency mask): not cytotoxic, agonist: MPLA (TLR4) […]",1.05
same,NF-kB SEAP reporter activity,RAW-Dual [3]; agonist: LPS (TLR4) 0.1 ug/mL,1.17
same,NF-kB SEAP reporter activity,RAW-Dual [3]; [7],1.25
same,NF-kB SEAP reporter activity,RAW-Dual [3]; [8],1.16
same,NF-kB SEAP reporter activity,RAW-Dual [3]; [9],1.06
C=C(C)C1Cc2c(ccc3c2OC2COc4cc(OC)c(OC)cc4C2C3=O)O1 (stereo not drawn),NF-kB SEAP reporter activity,RAW-Dual [1]; [5],1.87
same,NF-kB SEAP reporter activity,RAW-Dual [1]; [6],1.85
same,NF-kB SEAP reporter activity,RAW-Dual [2]; agonist: LPS (TLR4) 0.1 ug/mL,3.13
same,NF-kB SEAP reporter activity,RAW-Dual [2]; [7],2.36
same,NF-kB SEAP reporter activity,RAW-Dual [2]; [8],1.27
same,NF-kB SEAP reporter activity,RAW-Dual [2]; [9],1.45
CCC1=CC2CN3CCc4c([nH]c5ccccc45)C(C(=O)OC)(C2)C13 (stereo not drawn),NF-kB SEAP reporter activity,RAW-Dual [1]; [5],1.03
same,NF-kB SEAP reporter activity,RAW-Dual [1]; [6],1.11
same,NF-kB SEAP reporter activity,RAW-Dual [2]; agonist: LPS (TLR4) 0.1 ug/mL,1.04
same,NF-kB SEAP reporter activity,RAW-Dual [2]; [7],1.06
same,NF-kB SEAP reporter activity,RAW-Dual [2]; [8],0.935
same,NF-kB SEAP reporter activity,RAW-Dual [2]; [9],1.03
COC1=CC2C3Cc4ccc(OC)c(O)c4C2(CCN3C)CC1=O.Cl (stereo not drawn),NF-kB SEAP reporter activity,RAW-Dual [1]; [5],0.858
same,NF-kB SEAP reporter activity,RAW-Dual [1]; [6],0.999
same,NF-kB SEAP reporter activity,RAW-Dual [2]; agonist: LPS (TLR4) 0.1 ug/mL,0.877
same,NF-kB SEAP reporter activity,RAW-Dual [2]; [7],0.884
same,NF-kB SEAP reporter activity,RAW-Dual [2]; [8],1.16
same,NF-kB SEAP reporter activity,RAW-Dual [2]; [9],1.09
CN1C2CC(OC(=O)C(CO)c3ccccc3)CC1C1OC12 (stereo not drawn),NF-kB SEAP reporter activity,RAW-Dual [1]; [5],0.917
same,NF-kB SEAP reporter activity,RAW-Dual [1]; [6],1.04
same,NF-kB SEAP reporter activity,RAW-Dual [2]; agonist: LPS (TLR4) 0.1 ug/mL,1.23
same,NF-kB SEAP reporter activity,RAW-Dual [2]; [7],1.02
same,NF-kB SEAP reporter activity,RAW-Dual [2]; [8],1.11
same,NF-kB SEAP reporter activity,RAW-Dual [2]; [9],1.58
CN1Cc2c(ccc3c2OCO3)C2C(O)Cc3cc4c(cc3C21)OCO4 (stereo not drawn),NF-kB SEAP reporter activity,RAW-Dual [1]; [10],1.6
same,NF-kB SEAP reporter activity,RAW-Dual [1]; [11],1.66
same,NF-kB SEAP reporter activity,RAW-Dual [4]; agonist: LPS (TLR4) 0.1 ug/mL,2.16
same,NF-kB SEAP reporter activity,RAW-Dual [4]; [7],1.75
same,NF-kB SEAP reporter activity,RAW-Dual [4]; [8],1.42
same,NF-kB SEAP reporter activity,RAW-Dual [4]; [9],2.18
COc1cc(C)[nH]c(=O)c1CNC(=O)c1c(C)n(C(C)C2CCOCC2)c2ccccc12 (stereo not drawn),NF-kB SEAP reporter activity,RAW-Dual [1]; [5],0.902
same,NF-kB SEAP reporter activity,RAW-Dual [1]; [6],1.02
same,NF-kB SEAP reporter activity,RAW-Dual [2]; agonist: LPS (TLR4) 0.1 ug/mL,1.26
same,NF-kB SEAP reporter activity,RAW-Dual [2]; [7],1.05
same,NF-kB SEAP reporter activity,RAW-Dual [2]; [8],0.992
same,NF-kB SEAP reporter activity,RAW-Dual [2]; [9],0.786
Cl[Te]1(Cl)(Cl)OCCO1.N,NF-kB SEAP reporter activity,RAW-Dual [1]; [5],0.792
same,NF-kB SEAP reporter activity,RAW-Dual [1]; [6],0.899
same,NF-kB SEAP reporter activity,RAW-Dual [2]; agonist: LPS (TLR4) 0.1 ug/mL,1.39
same,NF-kB SEAP reporter activity,RAW-Dual [2]; [7],0.846
same,NF-kB SEAP reporter activity,RAW-Dual [2]; [8],0.912
same,NF-kB SEAP reporter activity,RAW-Dual [2]; [9],1.28
CCCCCCC[n+]1ccc(-c2cc[n+](CCCCCCC)cc2)cc1,NF-kB SEAP reporter activity,RAW-Dual [1]; [5],1.32
same,NF-kB SEAP reporter activity,RAW-Dual [1]; [6],2.11
same,NF-kB SEAP reporter activity,RAW-Dual [2]; agonist: LPS (TLR4) 0.1 ug/mL,3.95
same,NF-kB SEAP reporter activity,RAW-Dual [2]; [7],1.17
same,NF-kB SEAP reporter activity,RAW-Dual [2]; [8],1.02
same,NF-kB SEAP reporter activity,RAW-Dual [2]; [9],1.14
CCCCCc1cc(O)cc(O)c1,NF-kB SEAP reporter activity,RAW-Dual [1]; [6],0.946
same,NF-kB SEAP reporter activity,RAW-Dual [2]; agonist: LPS (TLR4) 0.1 ug/mL,1.11
same,NF-kB SEAP reporter activity,RAW-Dual [2]; [7],0.427
same,NF-kB SEAP reporter activity,RAW-Dual [2]; [8],0.966
same,NF-kB SEAP reporter activity,RAW-Dual [2]; [9],0.739
O=C([O-])C(Cl)Cl.[Na+],NF-kB SEAP reporter activity,RAW-Dual [2]; agonist: LPS (TLR4) 0.1 ug/mL,1.11 and 0.906
same,NF-kB SEAP reporter activity,RAW-Dual [2]; [7],1.14 and 0.982
same,NF-kB SEAP reporter activity,RAW-Dual [2]; [8],1.11 and 0.989
same,NF-kB SEAP reporter activity,RAW-Dual [2]; [9],1.19 and 1.32
CCNc1nc(Cl)nc(NC(C)C)n1,NF-kB SEAP reporter activity,RAW-Dual [1]; [6],1.29
same,NF-kB SEAP reporter activity,RAW-Dual [2]; agonist: LPS (TLR4) 0.1 ug/mL,1.55
same,NF-kB SEAP reporter activity,RAW-Dual [2]; [7],1.4
same,NF-kB SEAP reporter activity,RAW-Dual [2]; [8],1.5
same,NF-kB SEAP reporter activity,RAW-Dual [2]; [9],1.67
COc1cc(C2c3cc4c(cc3C(O)C3COC(=O)C23)OCO4)cc(OC)c1OC (stereo not drawn),NF-kB SEAP reporter activity,RAW-Dual [1]; [10],1.61
same,NF-kB SEAP reporter activity,RAW-Dual [1]; [11],1.92
same,NF-kB SEAP reporter activity,RAW-Dual [4]; agonist: LPS (TLR4) 0.1 ug/mL,5.49
same,NF-kB SEAP reporter activity,RAW-Dual [4]; [7],2.81
same,NF-kB SEAP reporter activity,RAW-Dual [4]; [8],1.6
same,NF-kB SEAP reporter activity,RAW-Dual [4]; [9],2.18
COc1ccc2c(c1OC)CN1CCc3cc4c(cc3C1C2)OCO4 (stereo not drawn),NF-kB SEAP reporter activity,RAW-Dual [1]; [6],1
same,NF-kB SEAP reporter activity,RAW-Dual [2]; agonist: LPS (TLR4) 0.1 ug/mL,1.21
same,NF-kB SEAP reporter activity,RAW-Dual [2]; [7],1.04
same,NF-kB SEAP reporter activity,RAW-Dual [2]; [8],0.89
same,NF-kB SEAP reporter activity,RAW-Dual [2]; [9],1.26
COc1cc(C2c3cc4c(cc3C(O)C3COC(=O)C23)OCO4)cc(OC)c1O (stereo not drawn),NF-kB SEAP reporter activity,RAW-Dual [1]; [5],2.53
same,NF-kB SEAP reporter activity,RAW-Dual [1]; [6],2.24
same,NF-kB SEAP reporter activity,RAW-Dual [2]; agonist: LPS (TLR4) 0.1 ug/mL,3.91
same,NF-kB SEAP reporter activity,RAW-Dual [2]; [7],3.47
same,NF-kB SEAP reporter activity,RAW-Dual [2]; [8],2.24
same,NF-kB SEAP reporter activity,RAW-Dual [2]; [9],2.24
CC[N+](C)(CC)CCOC(=O)C(O)(c1ccccc1)c1ccccc1,NF-kB SEAP reporter activity,RAW-Dual [1]; [6],1.01
same,NF-kB SEAP reporter activity,RAW-Dual [2]; agonist: LPS (TLR4) 0.1 ug/mL,0.821
same,NF-kB SEAP reporter activity,RAW-Dual [2]; [7],0.989
same,NF-kB SEAP reporter activity,RAW-Dual [2]; [8],0.934
same,NF-kB SEAP reporter activity,RAW-Dual [2]; [9],1.39
COc1cc(-n2c(S)nc3ccccc3c2=O)c(Cl)cc1Cl,NF-kB SEAP reporter activity,RAW-Dual [1]; [5],0.851
same,NF-kB SEAP reporter activity,RAW-Dual [1]; [6],0.953
same,NF-kB SEAP reporter activity,RAW-Dual [2]; agonist: LPS (TLR4) 0.1 ug/mL,1.4
same,NF-kB SEAP reporter activity,RAW-Dual [2]; [7],0.842
same,NF-kB SEAP reporter activity,RAW-Dual [2]; [8],0.849
same,NF-kB SEAP reporter activity,RAW-Dual [2]; [9],0.826
